From PubChem BioAssay (NCATS) come the findings set out here.

Assay [1] concerns the target Lysosomal acid glucosylceramidase (Homo sapiens) (UniProt P04062). Kind of assay: Glucocerebrosidase-p2 (AID 348; in the data active = potency below about 10 µM; note: potency is the fitted concentration of half-maximal effect). To be noted: purified GBA, blue fluorogenic substrate, 40 min. The procedure, abridged: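 Normal human glucocerebrosidase (0.2 nM) with blue fluorogenic substrate (80 uM final) in citrate/phosphate pH 5.9 with 10mM sodium taurocholate, 0.01% tween-20; 40 min RT, NaOH/glycine stop; fluorescence Ex 365/Em 440; AC50 from a titration from 0.6 nM upwards.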

The nature of assay [2]: AP1 Signaling Pathway (AID 357).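 Note: ME-180 reporter cells stimulated with EGF at its EC50 level; % is set by controls: 0 for no effect and ±100 for the full control effect.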 To be noted: ME-180 AP-1-bla reporter, EGF-induced, beta-lactamase ratio, 5 h; at 7.69 µM (top of the series) unless noted. The procedure, abridged:
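In this screen, ME-180 cells in Opti-MEM with 0.5% dialyzed FBS received EC50 EGF and compound titrations for 5 h. AP-1 reporter beta-lactamase was detected via CCF4 ratio, giving AC50 for positive and negative modulators.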

Assay [3] is described as follows: NFAT Signaling Pathway (AID 444).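 Note: carbachol stimulus at about its EC50 of 1 µM final; % is set by controls: 0 for no effect and ±100 for the full control effect.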 To be noted: Jurkat NFAT-bla M1, carbachol, beta-lactamase ratio, 5 h; at 7.69 µM (top of the series) unless noted. The procedure, abridged:
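Jurkat cells with NFAT-driven β-lactamase reporter and co-expressed M1 receptor, stimulated with carbachol (final 1 uM, ~EC50), compound titration, 5 h at 37 °C. CCF4 loaded 1 h at RT; 460/530 nm ratio gave %activity and AC50.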

A short description of assay [4]: Stat Signaling Pathway (AID 446).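 Note: ME-180 cervical cancer cells given 40 pM IL-6 alongside compound; SIE-controlled beta-lactamase reporter measured as 460/530 nm FRET emission ratio; % is set by controls: 0 for no effect and ±100 for the full control effect.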 To be noted: ME-180 SIE beta-lactamase reporter, IL-6 stimulated, 5 h; at 7.69 µM (top of the series) unless noted. The method in brief: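 Compound effects on IL-6-induced STAT reporter activity were measured in ME-180 cells. After overnight culture, cells were co-treated with 40 pM IL-6 for 5 hrs before beta-lactamase substrate loading at room temperature.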

Assay [5] has as its target Glucocorticoid receptor (Homo sapiens) (UniProt P04150). Kind of assay: GR-EFC Redistribution (AID 451; calls by dose curve; note: potency is the fitted concentration of half-maximal effect). Particulars: CHO-K1 GR-EFC translocation, beta-gal luminescence, 2 h. The method in brief: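 CHO-K1 cells expressing nuclear EA and GR-ED fragments of b-gal; compounds titrated up to 46 uM final, 2 h at 37 C. GR nuclear translocation read as complemented b-gal luminescence after 1 h RT detection.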

The target in assay [6] is Mitogen-activated protein kinase 10 (Mus musculus) (UniProt Q61831). Kind of assay: JNK3 AlphaScreen Assay (AID 530).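 Note: kinase came from lysate of stimulated human HepG2 cells; signal reports phosphorylation of biotinylated GST-cJun 1-79 at Ser73 with 10 µM ATP; % is set by controls: 0 for no effect and ±100 for the full control effect.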 Particulars: JNK3 lysate, c-Jun phosphorylation; series mostly up to 57.1 µM. The procedure, abridged: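 HepG2 lysate (IL-1b/TNFa pre-activated) + biotin-GST-cJun 1-79 + anti-pSer73 cJun; cpd titration, 15 min RT; ATP 10 uM start; Tris pH 7.6, MgCl2, DTT, vanadate; beads in EDTA buffer; AlphaScreen.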
Background: Alpha assays give light when donor and acceptor beads are brought close together.

Assay [7] addresses 3',5'-cyclic-AMP phosphodiesterase 4B (Homo sapiens) (UniProt Q07343). Put plainly: qHTS Assay for Inhibitors of PDE-IV (AID 607; active = well fitted activation curve with a large enough effect in the main read-out, with a control signal flat, not every such curve was filed as active; note: % of control where 0% means no effect). Particulars: HEK293 ACTOne CNG channel cells, membrane potential fluorescence; series mostly up to 22.9 µM. The procedure, abridged:
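ACTOne HEK293 cells carry a modified cAMP-gated CNG channel and express endogenous PDE4; plated 1000 cells/well, compounds up to 22.9 uM final. Membrane-potential dye fluorescence (ex 535/em 590) was read; parental cells received 10 uM forskolin + 100 uM RO 20-1724.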
(Quantitative high-throughput screening tests each substance at several concentrations.)

The nature of assay [8]: qHTS Assay for Lipid Storage Modulators (AID 1519; calls by dose curve). Particulars: Drosophila S3 cells, BODIPY lipid droplet/cell ratio, laser cytometry, cells loaded with oleic acid; for activity change, negative = inhibition: at 57.5 µM (top of the series). The procedure, abridged: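 Cells seeded at 5,000 per well were treated with compounds over a concentration series and loaded with oleic acid (400 uM, as added). Lipid droplet fluorescence (488 nm excitation, 500-530 nm channel) was read by laser-scanning cytometry and normalized to 20 uM Triacsin C.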

Assay [9] can be described thus: Primary qHTS for small molecule stabilizers of the endoplasmic reticulum resident proteome: Secreted ER Calcium Modulated Protein (SERCaMP) assay (AID 1508630; active = well fitted curve in the direction sought with a large enough effect; an effect the other way counts as inactive or inconclusive; note: % is set by controls: 0 for no effect and ±100 for the full control effect). Particulars: SH-SY5Y GLuc-SERCaMP (Gaussia luciferase released on ER calcium loss) secretion, thapsigargin, luminescence; series mostly up to 38.4 µM. The procedure, abridged:
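The SH-SY5Y reporter protocol was run at 3 concentrations up to 38.3 uM (primary) or 11 concentrations (follow-up): 16 h compound, 100 nM thapsigargin for 4 h, then extracellular luciferase luminescence.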

The target in assay [10] is Cytochrome P450 1A2 (Homo sapiens) (UniProt P05177). Kind of assay: p450-cyp1a2 (AID 410; calls by dose curve; note: potency is the fitted concentration of half-maximal effect;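 for activity change, negative = inhibition: -100% = full effect of reference inhibitor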). To be noted: recombinant CYP1A2, luciferin-ME demethylation, luminescence; series mostly up to 57 µM. The procedure, abridged: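 20nM CYP1A2, 100uM Luciferin-ME (=Km), 100mM KPO4; cpd 10 min RT; +NADPH regen, 60 min RT; stop/detect 20 min; luminescence. Normalized to furafylline 57 uM = full inhibition.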
Chain of Cytochrome P450 1A2 (Homo sapiens) (P05177 whole entry, looked up): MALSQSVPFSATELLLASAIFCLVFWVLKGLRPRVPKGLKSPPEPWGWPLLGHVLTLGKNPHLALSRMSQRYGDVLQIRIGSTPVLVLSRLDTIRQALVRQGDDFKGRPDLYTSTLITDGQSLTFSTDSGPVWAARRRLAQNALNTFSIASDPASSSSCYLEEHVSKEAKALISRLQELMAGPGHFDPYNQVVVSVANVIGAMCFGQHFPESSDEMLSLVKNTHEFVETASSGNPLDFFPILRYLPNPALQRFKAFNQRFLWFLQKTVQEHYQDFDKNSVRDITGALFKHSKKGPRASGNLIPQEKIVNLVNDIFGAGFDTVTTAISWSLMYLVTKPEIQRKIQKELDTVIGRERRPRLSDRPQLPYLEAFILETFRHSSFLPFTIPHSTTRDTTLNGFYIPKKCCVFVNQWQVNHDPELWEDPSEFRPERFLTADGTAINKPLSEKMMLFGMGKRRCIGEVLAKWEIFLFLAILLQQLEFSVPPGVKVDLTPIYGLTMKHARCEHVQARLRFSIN

For assay [11], the target named is Cytochrome P450 3A4 (Homo sapiens) (UniProt P08684). Kind of assay: qHTS Assay for Activators of Cytochrome P450 3A4 (AID 885; active = well fitted curve in the direction sought with a large enough effect; an effect the other way counts as inactive or inconclusive; note: nearly all actives have a fitted effect of over 65% in size). Particulars: recombinant CYP3A4, Luciferin-PPXE luminescence, 60 min; series mostly up to 57.1 µM. The method in brief:
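CYP3A4 activity: Luciferin-PPXE O-dealkylation, 25uM substrate, 200mM KPO4, RT throughout. Read-out is luciferase luminescence; higher values reflect activation.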

Assay [12] concerns the target Glucocorticoid receptor (Homo sapiens) (UniProt P04150). Put plainly: GR-GFP Redistribution (AID 450;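 active = compounds whose dose series gives a full or clear partial fitted curve of increased nuclear translocation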; note: potency is the fitted concentration of half-maximal effect). Particulars: U2OS GR-GFP nuclear translocation, laser cytometry, 2 h.
The target of assay [13] is Cytochrome P450 3A4 (Homo sapiens) (UniProt P08684). Put plainly: qHTS Assay for Inhibitors and Substrates of Cytochrome P450 3A4 (AID 884; active = well fitted curve in the direction sought with a large enough effect; an effect the other way counts as inactive or inconclusive; note: % is set by controls: 0 for no effect and ±100 for the full control effect; nearly all actives have a fitted effect of over 50% in size). Particulars: recombinant CYP3A4, Luciferin-PPXE luminescence; series mostly up to 57.1 µM. The procedure, abridged: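 Luminescent readout of luciferin produced by CYP3A4 (20 nM) dealkylation of Luciferin-PPXE, 25 uM (its KM). NADPH-driven reaction ran 60 min at RT after 10 min compound preincubation; data scaled to 57 uM ketoconazole as 100% inhibition.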
Chain of Cytochrome P450 3A4 (Homo sapiens) (P08684 whole entry, looked up): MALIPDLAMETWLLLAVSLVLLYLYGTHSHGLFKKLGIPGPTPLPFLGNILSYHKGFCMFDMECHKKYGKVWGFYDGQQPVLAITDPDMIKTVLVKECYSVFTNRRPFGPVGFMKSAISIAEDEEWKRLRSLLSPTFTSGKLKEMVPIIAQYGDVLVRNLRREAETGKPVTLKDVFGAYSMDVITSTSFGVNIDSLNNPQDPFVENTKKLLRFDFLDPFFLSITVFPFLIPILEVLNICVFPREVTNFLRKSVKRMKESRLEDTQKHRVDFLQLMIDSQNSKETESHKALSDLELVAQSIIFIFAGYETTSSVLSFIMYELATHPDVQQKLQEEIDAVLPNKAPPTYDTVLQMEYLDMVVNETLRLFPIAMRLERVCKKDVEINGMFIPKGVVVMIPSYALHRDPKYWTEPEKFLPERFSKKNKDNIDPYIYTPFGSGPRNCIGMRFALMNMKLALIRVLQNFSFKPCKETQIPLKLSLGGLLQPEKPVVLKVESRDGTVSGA

Assay [14] in a line: qHTS Assay for Identification of Small Molecule Agonists for Hypoxia Response Element Signaling Pathway (AID 914; active = well fitted activation curve with a large enough effect in the signal ratio, with a control signal flat, not every such curve was filed as active; the % refers to the signal ratio; note: % of control where 0% means no effect). Particulars: ME-180 (cervical carcinoma) HRE-bla reporter, beta-lactamase ratio, CoCl2, 17 h; activation: stronger effect = higher value. The method in brief: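 Reporter activity (beta-lactamase, CCF4 460nm/530nm ratio) in HRE-bla ME-180 cells is recorded after 17 h compound exposure with EC50 CoCl2 at 37 degrees Celsius. AC50 values come from titration data.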

Setting [15] is: measured here: cell count channel max response.
[16] abbreviates: measured here: lipid channel max response.

Inconclusive results are not listed. The source made the active and inactive calls. Unless noted, calls come from the whole dose curve; as a rule, active = well fitted curve in either direction with a large enough effect (not every such curve was filed as active); inconclusive = small, poorly fitted or top-dose-only effect, or another doubt; inactive = flat fitted curve, though single readings scatter.

Chain of 3',5'-cyclic-AMP phosphodiesterase 4B (Homo sapiens) (Q07343 whole entry, looked up): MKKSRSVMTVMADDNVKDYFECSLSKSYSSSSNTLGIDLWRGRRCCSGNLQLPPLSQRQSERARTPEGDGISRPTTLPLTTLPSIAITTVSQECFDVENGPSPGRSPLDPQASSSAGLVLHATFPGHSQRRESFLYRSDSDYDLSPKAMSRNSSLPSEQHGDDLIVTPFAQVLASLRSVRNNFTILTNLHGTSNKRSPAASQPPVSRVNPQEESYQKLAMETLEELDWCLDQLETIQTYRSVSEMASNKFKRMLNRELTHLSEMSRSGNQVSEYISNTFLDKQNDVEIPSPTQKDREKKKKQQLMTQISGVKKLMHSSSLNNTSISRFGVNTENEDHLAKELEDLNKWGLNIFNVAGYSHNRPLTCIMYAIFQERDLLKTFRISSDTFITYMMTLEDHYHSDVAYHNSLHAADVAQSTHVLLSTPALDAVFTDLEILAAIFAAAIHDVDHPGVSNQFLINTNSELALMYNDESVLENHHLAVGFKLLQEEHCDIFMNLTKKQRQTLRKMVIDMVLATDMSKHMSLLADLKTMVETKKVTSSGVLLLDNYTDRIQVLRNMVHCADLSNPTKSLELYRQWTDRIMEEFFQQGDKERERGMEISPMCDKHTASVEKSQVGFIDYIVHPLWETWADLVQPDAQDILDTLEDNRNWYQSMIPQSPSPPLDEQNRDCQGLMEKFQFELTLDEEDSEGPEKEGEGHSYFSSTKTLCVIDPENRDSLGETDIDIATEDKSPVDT
Chain of Lysosomal acid glucosylceramidase (Homo sapiens) (P04062 whole entry, looked up): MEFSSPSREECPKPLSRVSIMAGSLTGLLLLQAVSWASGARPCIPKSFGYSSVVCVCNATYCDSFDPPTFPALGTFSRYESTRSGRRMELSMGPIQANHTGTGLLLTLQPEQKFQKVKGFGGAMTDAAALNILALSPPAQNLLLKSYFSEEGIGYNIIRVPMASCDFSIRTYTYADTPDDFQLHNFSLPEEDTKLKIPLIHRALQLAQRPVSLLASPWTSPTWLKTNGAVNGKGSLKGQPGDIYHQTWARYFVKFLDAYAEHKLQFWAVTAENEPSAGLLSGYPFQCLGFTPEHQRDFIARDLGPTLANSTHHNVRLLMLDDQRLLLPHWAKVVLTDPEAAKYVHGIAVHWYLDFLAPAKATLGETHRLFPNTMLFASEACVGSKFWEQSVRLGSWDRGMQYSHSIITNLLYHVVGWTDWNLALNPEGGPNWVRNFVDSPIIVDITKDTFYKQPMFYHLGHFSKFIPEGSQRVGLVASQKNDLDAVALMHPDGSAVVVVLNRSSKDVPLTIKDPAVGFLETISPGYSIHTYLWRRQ
Chain of Glucocorticoid receptor (Homo sapiens) (P04150 whole entry, looked up, the tested form may be a part): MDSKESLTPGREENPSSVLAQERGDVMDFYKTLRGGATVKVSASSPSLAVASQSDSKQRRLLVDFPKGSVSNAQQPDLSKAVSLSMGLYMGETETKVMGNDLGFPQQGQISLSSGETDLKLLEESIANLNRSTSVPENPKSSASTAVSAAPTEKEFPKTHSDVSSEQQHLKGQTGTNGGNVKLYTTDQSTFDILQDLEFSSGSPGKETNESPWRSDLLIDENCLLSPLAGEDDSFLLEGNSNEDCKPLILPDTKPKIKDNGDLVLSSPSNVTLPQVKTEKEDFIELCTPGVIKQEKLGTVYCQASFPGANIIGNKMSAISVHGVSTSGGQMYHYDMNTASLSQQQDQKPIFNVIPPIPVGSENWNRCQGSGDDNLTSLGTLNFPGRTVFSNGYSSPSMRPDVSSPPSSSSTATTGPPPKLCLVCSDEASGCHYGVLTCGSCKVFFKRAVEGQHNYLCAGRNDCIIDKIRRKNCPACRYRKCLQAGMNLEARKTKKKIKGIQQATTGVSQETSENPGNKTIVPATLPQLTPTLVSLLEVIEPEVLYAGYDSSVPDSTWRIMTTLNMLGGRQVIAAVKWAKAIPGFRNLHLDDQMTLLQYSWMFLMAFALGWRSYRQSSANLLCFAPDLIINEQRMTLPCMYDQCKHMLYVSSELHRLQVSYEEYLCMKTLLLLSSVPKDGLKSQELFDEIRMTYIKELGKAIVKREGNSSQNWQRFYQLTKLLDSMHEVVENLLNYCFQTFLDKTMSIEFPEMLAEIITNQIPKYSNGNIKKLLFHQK

Regarding `O=C(Nc1ccccc1)N1CCC2(CC1)CCN(C(=O)c1ccncc1)CC2`, the Potency in assay [1] is > 11.4 µM (inactive); in assay [5], > 46 µM (inactive). The activity change, negative = inhibition was -8.86% (inactive) in assay [2], -7.39% (inactive) in [3] and 7.6% (inactive) in assay [8]. Moreover, the activity, negative = inhibition in assay [4] is 2.23% (inactive). The result in [6] was inactive. Further, the Potency entry in assay [7] and in assay [9] was “inactive” in each case. Also, the max response in assay [8] (setting [15]) was found to be 12.3%; in [8] (setting [16]) it was 27.7%.

Consider `CC(=O)N1CCC2(CC1)CN(c1ccccn1)C2`, for which the Potency in assay [1] was > 11.4 µM (inactive); in assay [5], > 46 µM (inactive). The activity change, negative = inhibition in assay [2] is -8.91% (inactive); in [3], 6.27% (inactive); in [8], 7.33% (inactive). The activity, negative = inhibition in assay [4] was -0.186% (inactive). The Potency entry in [7] and in assay [9] was “inactive” throughout. The max response in assay [8] (setting [15]) is 3.77%; in assay [8] (setting [16]), 14.1%.

For the compound `c1ccc(-c2ccc(N3CC4(CCNCC4)C3)cc2)cc1`, the Potency in assay [1] is > 11.4 µM (inactive); in [10], 15.8 µM (active); in assay [5], > 46 µM (inactive). The values for the activity change, negative = inhibition in assay [2] and in [8] were 5.34% (inactive) and -2.41% (inactive), respectively. Moreover, the activity, negative = inhibition in assay [4] was 4.95% (inactive). Besides, the Potency result in assay [7], in assay [11] and in [9] was “inactive” each time. The results for the max response in assay [8] (setting [15]) and in assay [8] (setting [16]) were -25% and -25.6%, respectively.

For `Cn1c(=O)c(-c2cc(F)cc(F)c2)nc2cnc(Oc3ccccc3)nc21`, the values for the Potency in [1], in assay [12] and in [5] were > 11.4 µM (inactive), > 9.22 µM (inactive) and > 46 µM (inactive), respectively. In addition, the figures for the activity change, negative = inhibition in assay [2], in [3] and in assay [8] were -7.91% (inactive), 3.31% (inactive) and -4.93% (inactive), respectively. Besides, the activity, negative = inhibition in assay [4] was 0.814% (inactive). Moreover, in [6], the result was inactive. The Potency result in [7], in assay [13] and in assay [9] was “inactive” in each case. Moreover, the max response stood at 21.4% in [8] (setting [15]) and 16.5% in assay [8] (setting [16]).

Regarding `CC(C)NC(=O)N1CC[C@@]2(CCCN(C(=O)c3cc(C(F)(F)F)cc(C(F)(F)F)c3)C2)C1`, the Potency in [1] is > 11.4 µM (inactive); in [5] it was > 46 µM (inactive). The activity change, negative = inhibition in [2] was 8.49% (inactive); in [8], 1.68% (inactive). The Potency result in assay [10], in assay [7], in assay [11] and in [9] was “inactive” in each case. For the same compound, the activity, negative = inhibition in assay [4] is -10.1% (inactive). Besides, the compound was called inactive in [6]. Moreover, in assay [14], the activation was -1.12% (inactive). For the same compound, the figures for the max response in [8] (setting [15]) and in assay [8] (setting [16]) were 19.4% and 20.3%, respectively.
